Compound activity from PubChem.
Hits are enriched below; roughly 21% of the tested compounds scored in any of these assays.
Giardia FBPA inh – qHTS Assay for Inhibitors of Fructose-1,6-bisphosphate Aldolase from Giardia Lamblia; A8B2U2; purified Giardia FBPA; Potency, µM (titrated, usually from 59.6 µM), usual class: inhibitors; 0.71% of 290,000 active; AID 2451, 2010; further: nearly all actives have a fitted effect of over 55% in size
Target sequence (A8B2U2 whole entry, looked up): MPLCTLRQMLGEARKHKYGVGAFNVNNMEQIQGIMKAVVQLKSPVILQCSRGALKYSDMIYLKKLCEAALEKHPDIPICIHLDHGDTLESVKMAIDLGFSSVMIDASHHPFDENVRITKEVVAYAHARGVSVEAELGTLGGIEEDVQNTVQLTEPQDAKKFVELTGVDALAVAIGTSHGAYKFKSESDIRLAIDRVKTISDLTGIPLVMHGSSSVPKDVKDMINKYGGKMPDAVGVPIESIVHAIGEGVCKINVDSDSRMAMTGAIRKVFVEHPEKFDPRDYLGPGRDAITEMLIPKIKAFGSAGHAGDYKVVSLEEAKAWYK
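40 nM FBPA preincubated 10 min at RT with compound (up to 57.5 uM final), then substrate plus GAPDH/TPI/NAD/arsenate coupling and diaphorase/resazurin added. Fluorescence read after 20 min at RT, 525/598 nm.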
NS1 function inh – qHTS Assay for Inhibitors of Influenza NS1 Protein Function; AID 2326, 2010; Potency, µM (series often up to 46.1 µM); 0.4% of 270,000 active; calls by dose curve; further: actives are rising curves; nearly all actives have a fitted effect of over 50% in size
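OD600 was taken as the measure of yeast growth restored by compound in an NS1-expressing S. cerevisiae strain. Cells had been washed out of glucose medium and diluted 1:100 into galactose -URA medium, pH 6.0.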
CHX counter – Cycloheximide Counterscreen for Small Molecule Inhibitors of Shiga Toxin; cell reporter, cycloheximide protein synthesis inhibition counterscreen; max response, %; 12% of 300,000 active; in the data active means max response mostly above about 13%, no sharp cut-off; inactive means mostly below about 14%; further: read at 38.3 µM for the half of the compounds with a filed dose
Shiga inhibitor – A qHTS for Small Molecule Inhibitors of Shiga Toxin | Vero cells, Shiga toxin protein synthesis inhibition reporter | inhibition, % at 38.7 µM | 9.2% of 290,000 active; in the data active means inhibition mostly above about 28%, no sharp cut-off; inactive means mostly below about 43%
Pf growth 48h – Primary qHTS for delayed death inhibitors of the malarial parasite plastid, 48 hour incubation. Potency, µM (titrated, usually from 28.7 µM), actives largely listed as inhibitors. 5.9% of 310,000 active. P. falciparum luciferase growth in erythrocytes, 48 h
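In quantitative HTS format, infected erythrocytes bearing luciferase-reporter parasites were treated for a single generation at 37 C. Luminescence after adding detection reagent served as the growth measure.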
Pf growth 96h – Primary qHTS for delayed death inhibitors of the malarial parasite plastid, 96 hour incubation; Potency, µM (highest dose often 28.7 µM), usual class: inhibitors; P. falciparum luciferase reporter growth, 96 h; 6.9% of 320,000 active
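P. falciparum expressing integrated firefly luciferase grown in erythrocytes (2% hematocrit, 0.05% parasitemia final) with compounds for 96 hours at 37 C, 5% CO2. Growth inhibition read as loss of luminescence after adding luciferase detection reagent.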
Large screens that a line does not name were inactive. Unless noted, the call rests on the fitted dose curve; in most records, active means well fitted curve in the direction sought with a large enough effect; inconclusive means small, poorly fitted or top-dose-only effect, or another doubt; inactive means no such curve, though single readings can be large; an effect the other way counts as inactive or inconclusive.

c1ccc2c(c1)c1ccccc1n2Cn1c2ccccc2c2ccccc21	none (no result: Giardia FBPA inh, CHX counter, Shiga inhibitor, Pf growth 48h, Pf growth 96h)
C/C(CC(=O)Nc1ccc(N(C)C)cc1)=N\NC(=O)c1ccccn1	Giardia FBPA inh inconclusive, CHX counter 33, Shiga inhibitor 98
CC(C)Nc1nnc(SCC(=O)Nc2sccc2C#N)s1	Pf growth 96h inconclusive (no result: Giardia FBPA inh, NS1 function inh, CHX counter, Shiga inhibitor)
Cc1ccc(C)c(S(=O)(=O)N2CCN(C(=O)CCCc3c[nH]c4ccccc34)CC2)c1	Pf growth 48h 14.7µM, Pf growth 96h inconclusive (no result: Giardia FBPA inh, NS1 function inh, CHX counter, Shiga inhibitor)
COc1cc2c(cc1NC(=O)C(C)N1CCN(S(=O)(=O)c3ccc(C)c(C)c3)CC1)oc1ccccc12 (stereo not given)	Pf growth 96h 3.29µM (no result: Pf growth 48h)
CCOC(=O)C1CCN(C(=O)CCc2c(C)nc3cc(-c4ccc(OC)cc4OC)nn3c2C)CC1	Pf growth 48h 13.1µM, Pf growth 96h inconclusive (no result: NS1 function inh)
Cc1c(NC(=O)C(C)OC(=O)COc2ccccc2)c(=O)n(-c2ccccc2)n1C (stereo not given)	none (no result: NS1 function inh)
CN(Cc1cnn(C)c1)C(=O)c1cc(COc2c(F)cccc2F)on1	CHX counter 19.0
CCCCNC(=S)NC(C)(C)CO	none
Cn1c(=O)c2nc3ccccc3nc2n(C)c1=O	Pf growth 96h inconclusive
CCCCNS(=O)(=O)c1ccc2nc(-c3cccnc3)cc(C(=O)NCCCN(CC)CC)c2c1	Pf growth 48h 12µM, Pf growth 96h inconclusive (no result: NS1 function inh)
CC(C)(C)c1ccccc1NC(=S)NCc1ccccc1	Giardia FBPA inh inconclusive, Pf growth 48h inconclusive, Pf growth 96h 13µM
O=C(c1cnccn1)N1CCC2(CC1)CCN(c1ccncc1)CC2	none (no result: NS1 function inh, CHX counter, Shiga inhibitor, Pf growth 48h, Pf growth 96h)
Cc1c(NC(=O)C(C)OC(=O)CC2Sc3ccccc3NC2=O)c(=O)n(-c2ccccc2)n1C (stereo not given)	CHX counter 13.2, Pf growth 96h inconclusive
COc1ccc(/C=N/NC(=O)c2nn(-c3ccc(Cl)cc3)c(=O)c3c(N)scc23)cc1	Giardia FBPA inh inconclusive, Pf growth 96h 8.3µM (no result: Pf growth 48h)
Cc1cccc(NC(=S)NCCC(C)C)c1	CHX counter 20.4, Pf growth 48h inconclusive, Pf growth 96h 11.7µM
COC(=O)c1ccc(COc2ccc(C)c(C)c2)o1	CHX counter 26.7, Shiga inhibitor 97.8
O=C(CN1CCN(C(=O)C2CCCO2)CC1)Nc1cc(C(F)(F)F)ccc1Cl (stereo not given)	Pf growth 48h inconclusive
CC(C)(C)c1ccccc1OCC(=O)Nc1ncn[nH]1	none (no result: Pf growth 48h)
CCOC(=O)Cc1csc(NC(=O)CSc2nnc(C3CC3)n2C)n1	Pf growth 96h 13.1µM
N#C/C(=N/Nc1ccc(OC(F)(F)F)cc1)C(N)=S	CHX counter 57, Shiga inhibitor 75, Pf growth 48h 6.6µM, Pf growth 96h 1.7µM
CC(C)(C)c1nc(SCC(=O)N2CC(=O)Nc3ccccc32)c2ccccc2n1	none
CCOc1ccc(NC(=O)C(=O)NCCN2CCN(C(=O)c3ccc(C)cc3)CC2)cc1	Pf growth 96h inconclusive
CN1CCc2c(sc(NC(=O)c3ccc4ccccc4c3)c2C(N)=O)C1	CHX counter 49, Shiga inhibitor 92, Pf growth 96h inconclusive (no result: Giardia FBPA inh)
Cc1cccc(N2C(=O)c3ccccc3C2=O)n1	none
COc1ccccc1-c1noc(-c2ccco2)n1	CHX counter 51, Shiga inhibitor 80 (no result: Pf growth 96h)
CCOc1ccccc1NC(=O)CSc1nnnn1C1CCCC1	Pf growth 96h inconclusive (no result: Giardia FBPA inh)
CC1CCc2nn(CC(=O)NCc3ccc(F)cc3)cc2C1 (stereo not given)	Pf growth 96h 9.3µM
CCCCN1C(=O)CC(C(=O)O)C1c1ccc(OC)cc1 (stereo not given)	none (no result: Pf growth 48h)
c1ccc(CNc2ncnc3ccc(-c4ccc5c(c4)OCO5)cc23)cc1	none (no result: NS1 function inh, CHX counter, Shiga inhibitor, Pf growth 48h, Pf growth 96h)
N=C(N)SCc1cccc2c(=O)cc(-c3ccccc3)oc12	none (no result: Giardia FBPA inh, CHX counter, Shiga inhibitor, Pf growth 48h, Pf growth 96h)
O=C1N(Cc2cccnc2)C[C@@H]2C[C@@H](c3ccc(-c4ccccc4)cc3)N3CCC[C@@]123	Pf growth 48h 12µM, Pf growth 96h inconclusive
O=C(CCNC(=O)c1ccc(Cl)cc1)NCC(c1ccco1)N1CCCCC1 (stereo not given)	Pf growth 48h inconclusive, Pf growth 96h 4.65µM (no result: Giardia FBPA inh, NS1 function inh, CHX counter, Shiga inhibitor)
